Compound activity (PubChem)
Only some compounds are listed: those with a hit (about 8% of all), similar ones and a draw of the others.
Gal4-VP16 FLuc – VP16 counterscreen qHTS for inhibitors of ROR gamma transcriptional activity; hit rate 3.5% among 310,000; Drosophila S2 Gal4-VP16 UAS-luciferase, luminescence, 20 h; Potency, µM (titrated, usually from 53.6 µM), for inactives: top-dose activity, negative = inhibition, hits mostly inhibitors;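 further: Gal4-VP16 expression switched on by copper sulfate through the metallothionein promoter; potency means the concentration at half of the fitted maximal effect; nearly all actives have a fitted effect of over 50% in size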
FBPA coupling cs – qHTS Assay for Inhibitors of Fructose-1,6-bisphosphate Aldolase from Giardia Lamblia: Coupling assay counterscreen. activity change, negative = inhibition, % at 58.2 µM, hits read low. coupling enzyme system counterscreen, AmpLite Red fluorescence. AID 2472, 2010. hit rate 0.67% among 290,000; in the data active means activity change below about -30%
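Final compound at 57.5 uM, incubated 10 min at RT with coupling enzyme reagent (glyceraldehyde-3-phosphate), then 20 min with substrate and AmpLite Red detection. Fluorescence read at 525/598 nm; tests interference with the coupling assay, not aldolase inhibition.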
ELG1 repair inh – qHTS screen for small molecules that inhibit ELG1-dependent DNA repair in human embryonic kidney (HEK293T) cells expressing luciferase-tagged ELG1 | HEK293T ELG1-luciferase reporter, luminescence, 16 h; DNA damage induced by 5-fluorouridine | Potency, µM (titrated, usually from 46.1 µM), for inactives: at the top dose activity change, negative = inhibition, actives largely listed as inhibitors | hit rate 2.3% among 330,000 | AID 504467, 2011; further: potency means the concentration at half of the fitted maximal effect; nearly all actives have a fitted effect of over 55% in size
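5-Fluorouridine DNA damage + compound/DMSO, 2,000 cells/well, 16 h, 37 °C/5% CO2. ONE-Glo, 30 min RT, luminescence. Readout = decrease in reporter signal.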
RORgamma inh – qHTS for inhibitors of ROR gamma transcriptional activity; Nuclear receptor ROR-gamma (Mus musculus), P51450; Drosophila S2 Gal4-RORgamma UAS-luciferase reporter, 20 h; Potency, µM (titrated, usually from 53.6 µM), for the others: at the top dose activity change, negative = inhibition, most hits filed as inhibitors; hit rate 5.4% among 310,000; AID 2551, 2010; further: potency means the concentration at half of the fitted maximal effect; nearly all actives have a fitted effect of over 60% in size
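Drosophila S2 cells stably expressing Gal4-DBD/mouse RORγ fusion under metallothionein promoter plus UAS-luciferase; compound 1 h, then 700 uM CuSO4 induction for 20 h at ambient temperature; inhibition read as reduced luminescence.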
TSHR antagonist – Antagonists of the Thyroid Stimulating Hormone Receptor: HTS campaign | TSHR-expressing cells, TSH-stimulated cAMP HTRF, 2 h; stronger effect = lower value | activity change, negative = inhibition, % at 11.5 µM | hit rate 0.2% among 330,000;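 active means activity change below a set negative limit, meaning inhibition stronger than a set level, cut at about -70% in these data; inconclusive means activity change between two set negative limits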
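Competitive HTRF cAMP read-out (cryptate anti-cAMP antibody, cAMP-d2; 30 min, room temperature) in freshly harvested TSHR cells. Compounds added before TSH at EC80 (4nM final), followed by 2 hours' incubation at 37 deg C.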
ELG1 FLuc counter – qHTS screen for small molecules that inhibit ELG1-dependent DNA repair: Hit Confirmation in Cell-Based Luciferin Assay; hit rate 3% among 350; shares compounds with ELG1 repair inh; Potency, µM (series often up to 46.1 µM), for inactives: at the top dose activity change, negative = inhibition, hits mostly inhibitors; cell-free firefly luciferase luminescence counter-screen, ViewLux; further: potency means the concentration at half of the fitted maximal effect
ELG1-Luc inh – HTS assay for small molecules that inhibit ELG1-dependent DNA repair in human embryonic kidney (HEK293T) cells expressing luciferase-tagged ELG1: Hit Confirmation; shares compounds with ELG1 repair inh; HEK293T ELG1-luciferase levels, luminescence; cells co-treated with 5-fluorouridine; Potency, µM (top dose mostly 46.1 µM), inactives show top-dose activity change, negative = inhibition, most hits filed as inhibitors; hit rate 68% among 670; further: potency means the concentration at half of the fitted maximal effect; nearly all actives have a fitted effect of over 55% in size
ELG1-Luc MMS – MMS-stimulated human ELG1 repair inhibition, confirmed; shares compounds with ELG1 repair inh; hit rate 53% among 670; Potency, µM (titrated, usually from 46.1 µM), for inactives: at the highest dose activity change, negative = inhibition, usual class: inhibitors; AID 624249; HEK293T luciferase-tagged ELG1 level, MMS stimulated; further: potency means the concentration at half of the fitted maximal effect; nearly all actives have a fitted effect of over 60% in size
ELG1 5FU viab – qHTS screen for small molecules that inhibit ELG1-dependent DNA repair: Hit Confirmation with 5FU Viability. shares compounds with ELG1 repair inh. cell viability with 5-FU, ELG1-dependent repair. Potency, µM (top dose mostly 46.1 µM), for the others: at the top dose activity change, negative = viability loss, usual class: cytotoxic. 670 tested, under 10 active. AID 624250, 2012;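 further: ELG1-luc HEK293T cells cotreated with 5-fluorouridine at 10 µM final; potency means the concentration at half of the fitted maximal effect; viability measured 16 h after compound addition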
ELG1 MMS viab – qHTS screen for small molecules that inhibit ELG1-dependent DNA repair: Hit Confirmation with MMS Viability; Potency, µM (highest dose often 46.1 µM), without a hit: top-dose activity change, negative = viability loss, actives largely listed as cytotoxic; Cell viability with MMS, ELG1-dependent DNA repair; shares compounds with ELG1 repair inh; AID 624251, 2012; hit rate 33% among 670;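 further: ELG1-luc HEK293T cells co-treated with 10 µM MMS; potency means the concentration at half of the fitted maximal effect; viability read 16 h after compound addition; nearly all actives have a fitted effect of over 60% in size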
ELG1 unstim viab – qHTS screen for small molecules that inhibit ELG1-dependent DNA repair: Hit Confirmation with Unstimulated Viability Assay. cell viability counter-screen, unstimulated, luminescence. hit rate 8% among 900. shares compounds with ELG1 repair inh. Potency, µM (doses to about 45.9 µM), without a hit: top-dose activity change, negative = loss of viability, usual class: cytotoxic;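 further: potency means the concentration at half of the fitted maximal effect; compound exposure lasted 16 hours before reading; nearly all actives have a fitted effect of over 55% in size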
FLuc enzyme – qHTS screen for small molecules that inhibit ELG1-dependent DNA repair: Hit Confirmation in Biochemical Luciferin Assay; shares compounds with ELG1 repair inh; purified firefly luciferase, luminescence counter-screen; Potency, µM (series often up to 57.5 µM), without a hit: top-dose activity, negative = inhibition, actives largely listed as inhibitors; hit rate 10% among 350; AID 624253, 2012; further: potency means the concentration at half of the fitted maximal effect
* = called active by the depositor; ? = inconclusive; . = no result given; [ ] = another dose, or the depositor's remark. Unless noted, the call rests on the fitted dose curve; in most records, active means well fitted curve in the direction sought with a large enough effect; inconclusive means small, poorly fitted or top-dose-only effect, or another doubt; inactive means no such curve, though single readings can be large; an effect the other way counts as inactive or inconclusive. On the % scale 0 is the no-effect control and ±100 the full control effect.

SMILES	Gal4-VP16 FLuc	FBPA coupling cs	ELG1 repair inh	RORgamma inh	TSHR antagonist	ELG1 FLuc counter	ELG1-Luc inh	ELG1-Luc MMS	ELG1 5FU viab	ELG1 MMS viab	ELG1 unstim viab	FLuc enzyme
C=C1CCN(C(Cc2ccccc2)C(=O)NCc2ccc(Cl)cc2)S(=O)(=O)c2ccccc21 (stereo unspecified)	1%	0	.	11%	.	.	.	.	.	.	.	.
O=c1nc2sc3ccccc3n2c(=O)n1-c1cccc(Cl)c1	?	1	?	7%	9	82%	.	.	.	.	-5%	-6%
Cc1ccc2cc(CN(CC3CCCO3)C(=S)Nc3ccccc3)c(=O)[nH]c2c1C (stereo unspecified)	-24%	-3	4.6µM*	-45%	-10	.	4µM*	?	?	0%	?	.
Nc1ccc(/C=C/c2ccc3cccnc3c2)cc1	.	.	.	.	.	43%	.	.	.	.	-1%	0.37µM*
Nc1ncc([N+](=O)[O-])c(N2CCCCCC2)n1	-22%	0	2.3µM*	11µM*	-6	.	4.4µM*	13µM*	-14%	-1%	-13%	.
COc1cccc(/C=C/c2cnc3ccccc3n2)c1OC	.	.	.	.	.	-23%	.	.	.	.	-16%	0.33µM*
O=C(Nc1ccc2c(c1)OCCO2)c1ccc(Br)c(S(=O)(=O)N2CCOCC2)c1	4%	1	?	37%	-30	.	.	.	.	.	.	.
Cc1ccc(NC(=O)CN(C)S(=O)(=O)c2cnc[nH]2)c(C)c1	4%	-3	3%	4%	5	.	.	.	.	.	.	.
CCc1ccc(-c2nc(CN3CCC(C(=O)N4CCN(c5ccccc5)CC4)CC3)c(C)o2)cc1	-8%	3	?	27%	2	.	.	.	.	.	.	.
CCOC(=O)N1CCN(C(=O)COC(=O)CNC(=O)c2ccc(OCC)c(OCC)c2)CC1	.	.	15%	.	-1	.	.	.	.	.	.	.
COCCn1c(=N)c(C(=O)NCCc2ccc(OC)cc2)cc2c(=O)n3cccc(C)c3nc21	4%	2	?	-17%	0	.	5µM*	?	?	3%	?	.
COc1ccccc1/C=C/c1nc2ccccc2o1	.	.	.	.	.	.	.	.	.	.	0%	.
Cn1ncc(N=Cc2ccccc2)c1C(N)=O	10%	-8	13%	17%	-1	.	.	.	.	.	.	.
CCOc1cc(NC(=O)c2ccccc2OC)c(OCC)cc1NC(=O)c1ccccc1	-16%	-1	-6%	27%	-3	.	.	.	.	.	.	.
NS(=O)(=O)c1ccc(CCNC(=O)c2ccccc2-c2ccccc2)cc1	-10%	2	-3%	-10%	1	.	.	.	.	.	.	.
COc1ccc(/C=N/NC(=O)Nc2cccc3nsnc23)cc1OC	?	-1	2.6µM*	-2%	1	.	2.8µM*	22µM*	?	?	?	.
COc1ccc(C(CNc2nc(-c3cccnc3)nc3ccccc23)N(C)C)cc1 (stereo unspecified)	-7%	3	-25%	-24%	-9	-2%	18µM*	?	?	0%	-9%	-7%
COc1ccc(-c2cn(Cc3ccc(C(=O)c4ccccc4)cc3)nn2)cc1	?	-3	?	?	-21	.	.	.	.	.	?	.
COc1ccc(CCNc2nc(-c3cccnc3)nc3ccccc23)cc1OC	3%	3	2.6µM*	6%	10	14%	3.2µM*	13µM*	?	?	?	?
O=C(NCc1cccnc1)C1CCN(S(=O)(=O)c2cc(Cl)ccc2Cl)CC1	-14%	2	?	37%	-1	.	.	.	.	.	.	.
CC(C)Cn1c(N)c(C(=O)COC(=O)c2c(F)cccc2F)c(=O)n(C)c1=O	-4%	3	?	?	-9	.	.	.	.	.	.	.
Cc1ccc(-c2nn3c(-c4ccco4)nnc3c3ccccc23)cc1S(=O)(=O)NCC1CCCO1 (stereo unspecified)	-26%	-1	?	?	-12	.	.	.	.	.	.	.
CCOCCCNC(=O)C1CCN(c2cc(C)nc3c(-c4ccc(OC)c(OC)c4)c(C)nn23)CC1	-7%	0	2.6µM*	-37%	1	.	?	17%	?	1%	-19%	.
